In PubChem BioAssay (NCI) one finds growth data, which are given here for 13 molecules.

The panel holds about 83,000 compounds, 20% with a hit somewhere; the sample as a whole holds those more often.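 Cell lines were cultured in 96-well plates, exposed to a single compound concentration, and assessed for percent growth 48 hours later.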 A number with no mark means an inactive call. Calls of active or inactive are those of the source. How the source made its calls: active means growth percent below 10; inactive means the rest.

Test systems include NCI-H23 lung; NCI-H226 lung; NCI-H322M lung; HOP-62 NSCLC; NCI-H460 lung; HOP-92 NSCLC; NCI-H522 lung; A549/ATCC NSCLC; 786-0 renal; COLO 205 colon.
What all share (experiment): NCI-60 one-dose screen, 48 h (100 = growth as untreated, 0 = no growth, -100 = all killed)
Holding throughout (settings): 10 µM unless noted

As to `COc1ccc(Nc2nnc(-c3ccc(OC)c(OC)c3)o2)cc1`, the growth in the experiment with NCI-H23 lung is 74.1%; in the experiment on NCI-H226 lung, 85.3%; with NCI-H322M lung, 87.4%; in the experiment with HOP-62 NSCLC, 84.9%; in the experiment on NCI-H460 lung, 100%; with HOP-92 NSCLC, 66.4%. The growth is 62.8% with NCI-H522 lung, 83.9% with A549/ATCC NSCLC, 91.9% in the experiment on 786-0 renal and 99.5% with COLO 205 colon.

As to `O=C(/C=C(/C=C/c1ccc2[nH]ccc2c1)OB(F)F)/C=C/c1ccc2[nH]ccc2c1`, the growth in the experiment on NCI-H23 lung is -26.6% (active); in the experiment with NCI-H226 lung, -59.5% (active); in the experiment with NCI-H322M lung, 27.5%; in the experiment with HOP-62 NSCLC it was -16.5% (active); in the experiment with NCI-H460 lung, 0.421% (active); in the experiment with HOP-92 NSCLC, 4.49% (active). Also, the growth is -68.5% (active) in the experiment on NCI-H522 lung, -53.6% (active) in the experiment with A549/ATCC NSCLC, -57.1% (active) in the experiment on 786-0 renal and -38.4% (active) in the experiment with COLO 205 colon.

As to `O=C(c1ccncc1)N1N=C(c2ccc(Cl)cc2)C[C@H]1c1cn(-c2ccccc2)nc1-c1ccccc1`, the growth with NCI-H23 lung is 91.5%; in the experiment with NCI-H226 lung it was 89.9%; with NCI-H322M lung, 92.7%; with HOP-62 NSCLC, 92.8%; with NCI-H460 lung, 88.2%; in the experiment with HOP-92 NSCLC, 67%. In addition, the growth is 96.1% in the experiment on NCI-H522 lung, 81.7% in the experiment with A549/ATCC NSCLC, 97.9% in the experiment with 786-0 renal and 119% in the experiment with COLO 205 colon.

Turning to `COc1cc(-c2nccc3[nH]c(-c4ccc5cc[nH]c5c4)nc23)cc(OC)c1OC`, the growth was 26.1% in the experiment on NCI-H23 lung; 19.3% in the experiment on NCI-H226 lung; 45% in the experiment on NCI-H322M lung; -19.6% (active) with HOP-62 NSCLC; 2.58% (active) in the experiment with NCI-H460 lung; -8.58% (active) with HOP-92 NSCLC. For the same molecule, the growth in the experiment on NCI-H522 lung is -59.5% (active); in the experiment on A549/ATCC NSCLC, -28.5% (active); in the experiment with 786-0 renal it was -56% (active); in the experiment with COLO 205 colon, -71.5% (active).

On to `COc1ccc(Nc2ncc(Br)c(NCCCNC(=O)C3CCCC3)n2)cc1`, for which the growth is 30.3% in the experiment on NCI-H23 lung; 28.5% in the experiment on NCI-H226 lung; 58.5% in the experiment on NCI-H322M lung; 22.4% in the experiment with HOP-62 NSCLC; 23.6% with NCI-H460 lung; 26% with HOP-92 NSCLC. Moreover, the growth was 65.7% in the experiment on NCI-H522 lung, 38.9% in the experiment with A549/ATCC NSCLC, 36.3% in the experiment with 786-0 renal and 21.6% in the experiment with COLO 205 colon.

As to `COC(=O)[C@]1(C)CCC[C@]2(C)[C@H]3C[C@H]4C(C(C)C)=C[C@]3(CC[C@H]21)[C@@H]1C(=O)CC[C@H](OCCC#N)[C@@H]14`, the growth in the experiment with NCI-H23 lung was 84.7%; in the experiment on NCI-H226 lung, 74.3%; with NCI-H322M lung, 106%; in the experiment with HOP-62 NSCLC it was 95%; in the experiment on NCI-H460 lung, 94.7%; in the experiment on HOP-92 NSCLC it was 76.6%. Besides, the growth was 89.9% in the experiment on NCI-H522 lung, 92.2% in the experiment on A549/ATCC NSCLC, 81% in the experiment on 786-0 renal and 85.2% in the experiment with COLO 205 colon.

As for `COCCn1cc(-c2nc(-c3cc4cccnc4[nH]3)cs2)c2cc(OC)ccc21`, the growth in the experiment with NCI-H23 lung is 8.67% (active); in the experiment with NCI-H226 lung it was 28.8%; with NCI-H322M lung it was 21.2%; with HOP-62 NSCLC, 13.4%; with NCI-H460 lung, 7.21% (active); in the experiment on HOP-92 NSCLC, 4.04% (active). For the same molecule, the growth in the experiment with NCI-H522 lung is 41.6%; in the experiment on A549/ATCC NSCLC, 24.8%; with 786-0 renal it was 28.5%; in the experiment with COLO 205 colon it was 49.4%.

With `N#Cc1ccc(O)c(C2=NCC(c3cccc(Oc4ccccc4)c3)O2)c1` (stereo not given), the growth in the experiment with NCI-H23 lung is 41.1%; in the experiment on NCI-H226 lung it was 45.2%; in the experiment on NCI-H322M lung it was 41.7%; in the experiment with HOP-62 NSCLC, 2.94% (active); in the experiment on NCI-H460 lung, 4.55% (active); in the experiment on HOP-92 NSCLC, 36.8%. The growth is -11.9% (active) with NCI-H522 lung, -0.648% (active) in the experiment with A549/ATCC NSCLC, 26.4% in the experiment on 786-0 renal and 14.7% with COLO 205 colon.

`C[PH+](c1nc2ccccc2nc1[PH+](C)C(C)(C)C)C(C)(C)C.C[PH+](c1nc2ccccc2nc1[PH+](C)C(C)(C)C)C(C)(C)C.[Au+].[Cl-]` (stereo not given): the growth was -90.2% (active) in the experiment with NCI-H23 lung; -60.4% (active) in the experiment on NCI-H226 lung; -94% (active) in the experiment with NCI-H322M lung; -94.3% (active) in the experiment with HOP-62 NSCLC; -85.5% (active) with NCI-H460 lung; -81.5% (active) with HOP-92 NSCLC. For the same molecule, the growth in the experiment with NCI-H522 lung was -88.7% (active); in the experiment with A549/ATCC NSCLC it was -73.8% (active); in the experiment with 786-0 renal, -96.6% (active); in the experiment with COLO 205 colon, -100% (active).

Regarding `CC1CCN(S(=O)(=O)c2ccc(S(=O)(=O)N3CCCC(c4nc5c(nnn5Cc5cccc(Cl)c5)c(=O)[nH]4)C3)cc2)CC1` (stereo not given), the growth in the experiment on NCI-H23 lung is 65.4%; in the experiment with NCI-H226 lung, 75.2%; with NCI-H322M lung, 61.3%; in the experiment on HOP-62 NSCLC it was 57.2%; in the experiment on NCI-H460 lung, 23.9%; in the experiment on HOP-92 NSCLC it was 56%. The growth was 33.7% with NCI-H522 lung, 64.8% in the experiment on A549/ATCC NSCLC, 64.4% in the experiment on 786-0 renal and 91.3% with COLO 205 colon.

In the case of `Cc1ccc(C[P+](c2ccccc2)(c2ccccc2)c2ccccc2)cc1`, the growth was -9.16% (active) with NCI-H23 lung; 16.1% with NCI-H226 lung; 38.8% in the experiment on NCI-H322M lung; 13.5% in the experiment with HOP-62 NSCLC; 3.04% (active) with NCI-H460 lung; -0.267% (active) in the experiment with HOP-92 NSCLC. Further, the growth in the experiment with NCI-H522 lung is 10.3%; in the experiment on A549/ATCC NSCLC it was 26.9%; in the experiment with 786-0 renal it was 25.6%; in the experiment on COLO 205 colon, -15.5% (active).

On to `Cc1ccccc1/C=C/C(=O)c1cccc(OCCCCOc2cccc(C(=O)/C=C/c3ccccc3C)c2)c1`, for which the growth was 94.6% with NCI-H23 lung; 91.7% in the experiment with NCI-H226 lung; 92.1% with NCI-H322M lung; 102% with HOP-62 NSCLC; 98.1% in the experiment with NCI-H460 lung; 93.6% in the experiment on HOP-92 NSCLC. In addition, the growth in the experiment with NCI-H522 lung is 85.8%; with A549/ATCC NSCLC it was 84.2%; in the experiment on 786-0 renal it was 96.4%; with COLO 205 colon it was 106%.

Take `CC(C)c1ccc(C(=O)Nc2sc3c(c2C(N)=O)CCC(=O)C3)cc1`: the growth in the experiment on NCI-H23 lung is -7.38% (active); in the experiment on NCI-H226 lung, 50.9%; in the experiment with NCI-H322M lung, 69.4%; in the experiment with HOP-62 NSCLC it was 26.2%; in the experiment on NCI-H460 lung, 1.37% (active); in the experiment with HOP-92 NSCLC, -32% (active). Moreover, the growth was -55.8% (active) with NCI-H522 lung, 16.8% with A549/ATCC NSCLC, 19.7% in the experiment on 786-0 renal and -43.6% (active) in the experiment with COLO 205 colon.
